# From PubChem BioAssay AID1159580 (chemical genetic matrix, 2015)
# Where “and” joins values, the source holds several entries; their conditions need not be identical. Identical values can stand only once. Hit rate of the full screen: of about 5,500 compounds, about 2,000 (36%) were called active. Roughly 18% stayed inconclusive and do not appear here. This is one part of the list. Unmarked numbers belong to inactive results. No stated cut-off is given here; in the data, active means normalized growth mostly below about 0.91 (no sharp cut-off); inconclusive means no clear call, values can overlap the other calls; inactive means mostly above about 0.92.
# Assay: chemical genetic growth profiling, strain panel (AID 1159580);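 further: tested at 20 µM; growth read once vehicle control cultures reached saturation at 30 °C; 1 = growth at the plate median or of vehicle wells; lower values mean less growth of the strain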
# Details: S. cerevisiae deletion strains, growth OD
smiles,measurement,setting,value
OCCN1CCN(CCCN2c3ccccc3Sc3ccc(C(F)(F)F)cc32)CC1,normalized growth,"locus YAL013W, strain DEP1, active compounds read low",0.947 and 0.96
same,normalized growth,"locus YAL021C, strain ccr4, active compounds read low",0.828 (active)
same,normalized growth,"locus YAL026C, strain drs2, active compounds read low",0.0826 (active)
same,normalized growth,"locus YAL030W, strain snc1, active compounds read low",0.984
same,normalized growth,"locus YAL040C, strain CLN3, active compounds read low",1.01
same,normalized growth,"locus YBL061C, strain skt5, active compounds read low",0.951
same,normalized growth,"locus YBR009C, strain hhf1, active compounds read low",0.935
same,normalized growth,"locus YBR021W, strain FUR4, active compounds read low",0.589 (active)
same,normalized growth,"locus YBR023C, strain chs3, active compounds read low",0.899 (active)
same,normalized growth,"locus YBR171W, strain sec66, active compounds read low",0.992
same,normalized growth,"locus YBR229C, strain ROT2, active compounds read low",0.987
same,normalized growth,"locus YBR231C, strain swc5, active compounds read low",0.964
same,normalized growth,"locus YBR279W, strain paf1, active compounds read low",0.953
same,normalized growth,"locus YCL011C, strain gbp2, active compounds read low",0.919
same,normalized growth,"locus YCL016C, strain dcc1, active compounds read low",0.937
same,normalized growth,"locus YCL029C, strain bik1, active compounds read low",0.978
same,normalized growth,"locus YCL061C, strain MRC1 (second series), active compounds read low",0.957
same,normalized growth,"locus YCL069W, strain vba3, active compounds read low",0.995
same,normalized growth,"locus YCR088W, strain abp1, active compounds read low",0.987
same,normalized growth,"locus YDL005C, strain med2, active compounds read low",1
same,normalized growth,"locus YDL035C, strain GPR1, active compounds read low",0.928
same,normalized growth,"locus YDL040C, strain nat1, active compounds read low",0.98
same,normalized growth,"locus YDL074C, strain BRE1, active compounds read low",0.808
same,normalized growth,"locus YDL101C, strain DUN1, active compounds read low",0.979
same,normalized growth,"locus YDL134C, strain PPH21, active compounds read low",0.977
same,normalized growth,"locus YDL185W, strain tfp1, active compounds read low",0.981
same,normalized growth,"locus YDL192W, strain arf1, active compounds read low",0.963
same,normalized growth,"locus YDR001C, strain nth1, active compounds read low",0.989
same,normalized growth,"locus YDR069C, strain doa4, active compounds read low",0.863 (active)
same,normalized growth,"locus YDR101C, strain arx1, active compounds read low",0.933
same,normalized growth,"locus YDR137W, strain rgp1, active compounds read low",1.27 [resistant] (active)
same,normalized growth,"locus YDR150W, strain NUM1, active compounds read low",0.997
same,normalized growth,"locus YDR159W, strain sac3, active compounds read low",0.992
same,normalized growth,"locus YDR162C, strain NBP2, active compounds read low",0.947
same,normalized growth,"locus YDR195W, strain ref2",1.27 [resistant] (active)
same,normalized growth,"locus YDR297W, strain sur2, active compounds read low",0.981
same,normalized growth,"locus YDR318W, strain mcm21, active compounds read low",0.947
same,normalized growth,"locus YDR334W, strain swr1, active compounds read low",0.987
same,normalized growth,"locus YDR335W, strain msn5, active compounds read low",0.972
same,normalized growth,"locus YDR363W, strain ESC2, active compounds read low",0.978
same,normalized growth,"locus YDR388W, active compounds read low",0.878 (active)
same,normalized growth,"locus YDR392W, strain spt3, active compounds read low",1.06
same,normalized growth,"locus YDR502C, strain sam2, active compounds read low",0.939
same,normalized growth,"locus YEL003W, strain gim4, active compounds read low",0.982
same,normalized growth,"locus YEL037C, strain rad23, active compounds read low",0.994
same,normalized growth,"locus YEL061C, strain CIN8 (second series), active compounds read low",0.973
same,normalized growth,"locus YEL061C, strain CIN8, active compounds read low",0.996
same,normalized growth,"locus YER002W, strain NOP16, active compounds read low",1
same,normalized growth,"locus YER015W, strain faa2, active compounds read low",0.931
same,normalized growth,"locus YER016W, strain bim1, active compounds read low",0.979
same,normalized growth,"locus YER110C, active compounds read low",0.996
same,normalized growth,"locus YER111C, strain swi4, active compounds read low",0.986
same,normalized growth,"locus YER155C, strain BEM2 (second series), active compounds read low",1
same,normalized growth,"locus YER155C, strain BEM2, active compounds read low",0.989
same,normalized growth,"locus YER167W, strain BCK2, active compounds read low",0.974
same,normalized growth,"locus YFR010W, strain ubp6, active compounds read low",0.839 (active)
same,normalized growth,"locus YGL078C, strain dbp3, active compounds read low",0.986
same,normalized growth,"locus YGL086W, strain mad1, active compounds read low",0.964
same,normalized growth,"locus YGL167C, strain pmr1, active compounds read low",0.976
same,normalized growth,"locus YGL173C, strain kem1, active compounds read low",0.964
same,normalized growth,"locus YGL227W, strain vid30, active compounds read low",0.984
same,normalized growth,"locus YGL240W, strain doc1, active compounds read low",0.997
same,normalized growth,"locus YGL248W, strain PDE1, active compounds read low",0.989
same,normalized growth,"locus YGL253W, strain hxk2, active compounds read low",0.917
same,normalized growth,"locus YGR078C, strain PAC10, active compounds read low",0.907 and 0.971
same,normalized growth,"locus YGR135W, strain pre9, active compounds read low",0.896
same,normalized growth,"locus YGR229C, strain SMI1, active compounds read low",0.602 (active) and 0.781 (active)
same,normalized growth,"locus YGR252W, strain gcn5, active compounds read low",0.664 (active)
same,normalized growth,"locus YHR013C, strain ard1, active compounds read low",1
same,normalized growth,"locus YHR027C, strain rpn1, active compounds read low",0.937
same,normalized growth,"locus YHR030C, strain SLT2, active compounds read low",0.933
same,normalized growth,"locus YHR079C, strain IRE1 (second series), active compounds read low",0.973
same,normalized growth,"locus YHR094C, strain hxt1, active compounds read low",0.992
same,normalized growth,"locus YHR129C, strain ARP1, active compounds read low",0.983
same,normalized growth,"locus YHR142W, strain chs7, active compounds read low",0.897
same,normalized growth,"locus YHR200W, strain rpn10, active compounds read low",0.968
same,normalized growth,"locus YIL066C, strain RNR3, active compounds read low",0.915
same,normalized growth,"locus YIL073C, strain SPO22, active compounds read low",1.18
same,normalized growth,"locus YIL125W, strain kgd1, active compounds read low",0.995
same,normalized growth,"locus YIR030C, strain dcg1, active compounds read low",0.985
same,normalized growth,"locus YJL092W, strain hpr5, active compounds read low",0.969
same,normalized growth,"locus YJL095W, strain BCK1 (second series), active compounds read low",0.94
same,normalized growth,"locus YJL095W, strain BCK1, active compounds read low",0.794 (active)
same,normalized growth,"locus YJL115W, strain asf1, active compounds read low",0.95
same,normalized growth,"locus YJL129C, strain trk1, active compounds read low",0.96
same,normalized growth,"locus YJL134W, strain LCB3, active compounds read low",0.997
same,normalized growth,"locus YJL154C, strain vps35, active compounds read low",0.982
same,normalized growth,"locus YJL164C, strain tpk1, active compounds read low",0.917
same,normalized growth,"locus YJL166W, strain qcr8, active compounds read low",0.956
same,normalized growth,"locus YJL168C, strain set2, active compounds read low",0.991
same,normalized growth,"locus YJL187C, strain SWE1 (second series), active compounds read low",0.905
same,normalized growth,"locus YJR043C, strain POL32, active compounds read low",0.971
